Design in all cases: species or system human, MV4-11 + K-562 + COLO205 + SK-N-BE2 + OVCAR-8
One test has as its system ACVR1B. The following applies: read-out: apparent Kd, compound concentrations: 100 nM and 1000 nM (sheet 'Samples'), n = 1.
The next test deals with ACVR2B. Conditions: read-out: apparent Kd; compound concentrations: 100 nM and 1000 nM (sheet 'Samples'), CATDS: 8.2353092384730597E-2; n = 1.
For the next test, the system named is ADCK3. Conditions: read-out: apparent Kd; compound concentrations: 100 nM and 1000 nM (sheet 'Samples'), CATDS: 4.7719442951788302E-2; n = 1.
Another test relates to BCR. Conditions: read-out: apparent Kd; compound concentrations: 100 nM and 1000 nM (sheet 'Samples'), CATDS: 9.2768545935790703E-2; n = 1.
For the next test, the system named is CSNK1G1. Conditions: read-out: apparent Kd; compound concentrations: 100 nM and 1000 nM (sheet 'Samples'), CATDS: 3.1181891791675201E-2; n = 1.
The test system of a further test is DCTPP1. The following applies: read-out: apparent Kd; compound concentrations: 100 nM and 1000 nM (sheet 'Samples'), CATDS: 3.3773682420650999E-2; n = 1.
The subject of a further test is DDR1. Conditions: read-out: apparent Kd, compound concentrations: 100 nM and 1000 nM (sheet 'Samples'), n = 1.
Another test relates to FLT4. The following applies: read-out: apparent Kd; compound concentrations: 100 nM and 1000 nM (sheet 'Samples'), CATDS: 0.117719858007404; n = 1.
The next test deals with GAK. Conditions: read-out: apparent Kd, compound concentrations: 100 nM and 1000 nM (sheet 'Samples'), n = 1.
The test system of a further test is MAPK14. Conditions: read-out: apparent Kd, compound concentrations: 100 nM and 1000 nM (sheet 'Samples'), n = 1.
A further test deals with MAPKAPK2. The following applies: read-out: apparent Kd, compound concentrations: 100 nM and 1000 nM (sheet 'Samples'), n = 1.
The subject of the next test is PDGFRB. The following applies: read-out: apparent Kd; compound concentrations: 100 nM and 1000 nM (sheet 'Samples'), CATDS: 3.2777041424413303E-2; n = 1.
The test system of the next test is PIK3CD. Conditions: read-out: apparent Kd; compound concentrations: 100 nM and 1000 nM (sheet 'Samples'), CATDS: 7.8466162037350698E-2; n = 1.
Another test relates to PIM2. The following applies: read-out: apparent Kd; compound concentrations: 100 nM and 1000 nM (sheet 'Samples'), CATDS: 3.2827495568097498E-2; n = 1.
The next test relates to PRKAG1. The following applies: read-out: apparent Kd; compound concentrations: 100 nM and 1000 nM (sheet 'Samples'), CATDS: 0.117727250561146; n = 1.
A further test deals with RET. The following applies: read-out: apparent Kd; compound concentrations: 100 nM and 1000 nM (sheet 'Samples'), CATDS: 0.121628255608471; n = 1.
A further test concerns RIPK2. The following applies: read-out: apparent Kd; compound concentrations: 100 nM and 1000 nM (sheet 'Samples'), CATDS: 9.1819090008616905E-2; n = 1.
A further test has as its system RIPK3. The following applies: read-out: apparent Kd, compound concentrations: 100 nM and 1000 nM (sheet 'Samples'), n = 1.
The subject of another test is SLK. Conditions: read-out: apparent Kd; compound concentrations: 100 nM and 1000 nM (sheet 'Samples'), CATDS: 3.3864807637991101E-2; n = 1.
In a further test the test system is STK10. Conditions: read-out: apparent Kd; compound concentrations: 100 nM and 1000 nM (sheet 'Samples'), CATDS: 3.2932221087981599E-2; n = 1.
The next test has as its system TGFBR1. The following applies: read-out: apparent Kd; compound concentrations: 100 nM and 1000 nM (sheet 'Samples'), CATDS: 3.3353996137348303E-2; n = 1.
In a further test the test system is CSNK1A1. The following applies: read-out: apparent Kd; compound concentrations: 100 nM and 1000 nM (sheet 'Samples'), CATDS: 4.4417171665787201E-2; n = 1.
The subject of another test is CSNK1D. Conditions: read-out: apparent Kd; compound concentrations: 100 nM and 1000 nM (sheet 'Samples'), CATDS: 0.12647868619351901; n = 1.
A further test deals with CSNK1E. The following applies: read-out: apparent Kd; compound concentrations: 100 nM and 1000 nM (sheet 'Samples'), CATDS: 7.8439067124282905E-2; n = 1.
A further test relates to DDR2. The following applies: read-out: apparent Kd; compound concentrations: 100 nM and 1000 nM (sheet 'Samples'), CATDS: 4.1041053531745197E-2; n = 1.
The next test concerns MAPK10. Conditions: read-out: apparent Kd; compound concentrations: 100 nM and 1000 nM (sheet 'Samples'), CATDS: 0.179195319148265; n = 1.
The test system of another test is MAPK11. Conditions: read-out: apparent Kd; compound concentrations: 100 nM and 1000 nM (sheet 'Samples'), CATDS: 5.6945469434317497E-2; n = 1.
The next test deals with MAPK8. The following applies: read-out: apparent Kd; compound concentrations: 100 nM and 1000 nM (sheet 'Samples'), CATDS: 5.2366017866035799E-2; n = 1.
Another test concerns MAPK9. Conditions: read-out: apparent Kd; compound concentrations: 100 nM and 1000 nM (sheet 'Samples'), CATDS: 0.113637290114738; n = 1.
In another test the test system is NLK. Conditions: read-out: apparent Kd; compound concentrations: 100 nM and 1000 nM (sheet 'Samples'), CATDS: 5.1907933882023798E-2; n = 1.
Another test concerns SIK3. Conditions: read-out: apparent Kd; compound concentrations: 100 nM and 1000 nM (sheet 'Samples'), CATDS: 4.1962261561680501E-2; n = 1.

Data on two compounds can be found in article PMC11062922 (Nature Chemical Biology, 2023).

Each structure is given as a SMILES string. Read-outs that look alike come from different tables or passages of the source.

As to `Cl.c1ccc(-c2ccc3c(Nc4ccc5[nH]ccc5c4)ccnc3c2)nc1` [GW440138A], the potency estimated from few doses in the test with ACVR1B (CATDS: 4.6786491220556801E-2) was 481 nM; in the test on ACVR2B it was 119 nM; in the test with ADCK3 it was 453 nM; in the test with BCR it was 94.2 nM; in the test on CSNK1G1, 2210 nM; in the test on DCTPP1 it was 1520 nM. The potency estimated from few doses in the test on DDR1 (CATDS: 4.4560789756538197E-2) is 558 nM; in the test on FLT4, 62.1 nM; in the test on GAK (CATDS: 0.134261211287381), 50.4 nM; with MAPK14 (CATDS: 3.4656065329692502E-2), 1360 nM; in the test on MAPKAPK2 (CATDS: 3.6359622105698597E-2) it was 1130 nM; in the test on PDGFRB it was 1740 nM. The potency estimated from few doses was 131 nM in the test with PIK3CD; 1730 nM in the test on PIM2; 62.1 nM with PRKAG1; 58.9 nM in the test on RET; 96 nM in the test on RIPK2; 1230 nM with RIPK3 (CATDS: 3.5551158882109302E-2). Further, the potency estimated from few doses in the test on SLK was 1500 nM; in the test with STK10, 1700 nM; in the test with TGFBR1 it was 1610 nM.
As for `NC(=O)c1ccc2c(-c3ccnc(NCCCO)n3)c(-c3ccc(F)cc3)nn2c1` [GW581744X], the potency estimated from few doses with ACVR1B (CATDS: 5.1726105609422098E-2) is 678 nM; in the test with CSNK1A1, 1210 nM; in the test on CSNK1D, 70.3 nM; with CSNK1E, 202 nM; in the test with DDR1 (CATDS: 4.5461807893970897E-2) it was 1100 nM; in the test on DDR2 it was 1740 nM. For the same compound, the potency estimated from few doses is 485 nM in the test with GAK (CATDS: 5.7317399451807E-2); 38 nM in the test on MAPK10; 495 nM in the test with MAPK11; 25.3 nM with MAPK14 (CATDS: 0.23382543991059199); 651 nM in the test on MAPK8; 86.9 nM with MAPK9. The potency estimated from few doses with MAPKAPK2 (CATDS: 0.15591620581864199) was 48 nM; in the test on NLK, 670 nM; with RIPK3 (CATDS: 4.0216087331075998E-2), 1940 nM; in the test with SIK3 it was 1560 nM.
